Broadly, the AC50 is the concentration at which the activity in the assay is half-maximal.

The whole screen tested about 16,000 compounds, of which about 2,600 (16%) were called active. Another 20% or so got no clear call; they are omitted. Not all results are given here. Values without a mark were called inactive. Calls follow the shape of the dose curve; as a rule, active = well fitted curve in the direction sought with a large enough effect; inconclusive = small, poorly fitted or top-dose-only effect, or effect the other way; inactive = no such curve, though single readings can be large or run the other way.
% is scaled to controls: 0 for no effect and ±100 for the full control effect.

Chain of Cytochrome P450 2D6 (Homo sapiens) (P10635 whole entry, looked up): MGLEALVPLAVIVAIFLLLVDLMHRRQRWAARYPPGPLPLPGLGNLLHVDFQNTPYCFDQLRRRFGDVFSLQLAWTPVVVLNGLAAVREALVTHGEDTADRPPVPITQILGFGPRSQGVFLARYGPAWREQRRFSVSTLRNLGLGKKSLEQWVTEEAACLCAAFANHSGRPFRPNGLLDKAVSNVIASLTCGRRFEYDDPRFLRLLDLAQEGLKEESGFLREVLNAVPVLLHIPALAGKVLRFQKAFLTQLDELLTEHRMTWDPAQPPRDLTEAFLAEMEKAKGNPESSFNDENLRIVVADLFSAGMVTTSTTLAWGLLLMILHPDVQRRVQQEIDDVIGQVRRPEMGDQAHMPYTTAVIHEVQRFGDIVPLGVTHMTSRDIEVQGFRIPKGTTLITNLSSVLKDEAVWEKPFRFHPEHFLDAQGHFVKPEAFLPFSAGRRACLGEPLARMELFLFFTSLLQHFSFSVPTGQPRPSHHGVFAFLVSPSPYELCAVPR

The experiment addresses Cytochrome P450 2D6 (Homo sapiens) (UniProt P10635). Kind of experiment: Cytochrome panel assay with activity outcomes. Particulars: recombinant CYP, pro-luciferin dealkylation, luminescence, p450-cyp2d6; series mostly up to 57.1 µM; activity, negative = inhibition: at the top concentration.
Take `COc1cccc(C=NC=Nc2cccc(OC)c2)c1`: the “activity, negative = inhibition” value is -0.017%.
As for `CCOC(=O)N1CCC(NS(=O)(=O)c2ccc3c(c2)C(C)(C)C(=O)N3C)CC1`, the “activity, negative = inhibition” value is 27.5%.
As to `NC(N)=NCc1cccc(I)c1`, the AC50 was 15.8 µM (active).
With `Clc1ccc(-c2nnc(-c3ccccc3)c(N3CCSCC3)n2)cc1`, the “activity, negative = inhibition” value is -13%.
Same read-out and setting: in the case of `O=c1c(-c2ccc(F)cc2)nc2cnc(N3CCNCC3)nc2n1-c1ccccc1` it was -8.75%; in that of `O=C(CC1(O)CCCCC1)OC1CCCC1`, -5.94% [at 11.4 µM]; in that of `Cc1ccccc1C(C(=O)NC1CCCC1)N(C(=O)Cc1cccs1)c1ccc2c(c1)OCCO2` (stereo unspecified), -26.2%.
`O=c1oc(-c2cccs2)nc2ccc(Br)cc12`: the “activity, negative = inhibition” value is -22.6%.
With `CCOC(=O)[C@H](N)/C=C(\C)CP(=O)(O)O`, the AC50 is 2 µM (active).
As to `CCCC(=O)Nc1cccc(Oc2nc(C)cc(C)c2C#N)c1`, the AC50 entry is “inactive”.
As to `O=C(c1cn(-c2ccccc2)nc1-c1cccs1)N1CCOCC1`, the “activity, negative = inhibition” value was -11.1%.
The same measure, in the same setting: the figure for `COc1ccc(NC(=O)c2ccc(-n3cccn3)nc2)c(OC)c1` is 0.442%.
For the molecule `Cc1ccc(-c2cc(C(=O)NCc3ccco3)c3ccccc3n2)s1`, the “activity, negative = inhibition” value is -16.4%.
`COCC(=O)N1CCC2(CC1)CCN(C(=O)Nc1cccc(F)c1)CC2`: the “activity, negative = inhibition” value is 3.22%.
On the same count and under the same terms, the figure for `COc1ccc(-c2nc3cnc(N4CCNCC4)nc3n(C)c2=O)cc1` is -2.18%; for `Nc1cc(-c2nn[nH]n2)ccc1F` it is -3.01%.
Same read-out and setting: the figure for `Cc1ccc(OCC(O)CNC(=O)c2ccccc2C(=O)O)cc1` (stereo unspecified) is 19.5%.
For the molecule `Cc1cc(C(=O)N/N=C/c2cccc(OC(=O)c3ccco3)c2)n[nH]1`, the AC50 was 17.8 µM (active).
For `Cn1c(=O)c(-c2cccs2)nc2cncnc21`, the “activity, negative = inhibition” value is -5.04%.
The same measure, in the same setting: in the case of `CC1=CC(C)(C)N(C)C(=O)N1c1ccc(Cl)cc1` it was -5.24%.
Same read-out and setting: in the case of `CCOc1cc(/C=N/NC(=O)c2cc(C)[nH]n2)ccc1OC(=O)c1ccc([N+](=O)[O-])cc1` it was -2.27%.
With `Cc1ccc(NC(=O)N/C=C/c2ccc(Cl)cc2)cc1`, the “activity, negative = inhibition” value was 8.55%.
Same read-out and setting: the figure for `Cn1c(=O)c(-c2ccccc2)nc2cncnc21` is 0.107%; for `Nc1cc(=O)[nH]c(SCC(=O)Nc2ccc(S(=O)(=O)N3CCOCC3)cc2)n1` it is -25.6%; for `O=C(O)c1c[nH]c2cc(OCc3ccccc3)ccc2c1=O` it is 4.69% [at 11.4 µM].
Same read-out and setting: the figure for `COC(=O)CSC(C(=O)Nc1ccc(C)c(C)c1)c1ccccc1` (stereo unspecified) is -15.4%.
For the molecule `Cc1cn2c(-c3ccncc3)nnc2s1`, the “activity, negative = inhibition” value is -15.7%.
On the same count and under the same terms, the figure for `O=C(O)c1ccc(C(=O)O)c(C(=O)O)c1.[NH-][C@@H]1CCCC[C@@H]1[NH-].[Pt]` is 7.05% [at 11.4 µM].
Consider `Cc1nn(CC(=O)NCCN2CCOCC2)c(C)c1[N+](=O)[O-]`, for which the “activity, negative = inhibition” value was 0.91%.
As for `COc1ccccc1CN1CC[C@@]2(CCCN(C(=O)c3c(C)noc3C)C2)C1`, the “activity, negative = inhibition” value is 15.2%.
The same measure, in the same setting: in the case of `Cc1ccnc(NS(=O)(=O)c2ccc(N=[N+]=[N-])cc2)n1` it was 10.7% [at 11.4 µM]; in that of `CCCS(=O)(=O)N1CCCC(C(=O)NCc2cccnc2)C1` (stereo unspecified), -1.8%.
On to `CSc1ccc(NC(=O)NCCN2CCc3ccccc3C2)cc1`, for which the half-maximal activity concentration (AC50) was 5.01 µM (active).
As for `COc1ccc(CNc2ncncc2-c2ccc(C(=O)N(C)C)cc2)c(OC)c1`, the AC50 was 20 µM (active).
On to `COC(=O)C1=C(N)N(c2ccccc2C(F)(F)F)C2=C(C(=O)CCC2)C1c1ccc2c(c1)OCO2` (stereo unspecified), for which the AC50 is 28.2 µM (active).
With `Cc1cccc(CNc2nc(-c3ccoc3)nc3ccccc23)c1`, the AC50 was 10 µM (active).
Regarding `O=C(COc1ccc(/C=N/NC(=O)c2ccccc2)cc1)Nc1ccc([N+](=O)[O-])cc1`, the “activity, negative = inhibition” value was -21%.
As for `c1cncc(CNc2nc(-c3ccc4c(c3)OCO4)nc3ccccc23)c1`, the concentration at half-maximal activity (AC50) was 12.6 µM (active).
Turning to `O=C(Nc1cccc2[nH]ncc12)c1ccc(F)cc1`, the AC50 entry is “inactive”.
`Cc1nn(C(C)C(=O)Nc2sc3c(c2C#N)CCCC3)c(C)c1[N+](=O)[O-]` (stereo unspecified): the “activity, negative = inhibition” value was 1.12%.
The same measure, in the same setting: the figure for `O=C(C1CCCCC1)N1CC(=O)N2CCc3ccccc3[C@@H]2C1` is -6.05% [at 25.6 µM].
For the molecule `CCN1/C(=C/c2ccc3cccc(C)c3[n+]2CC)Sc2ccccc21`, the AC50 was 0.0708 µM (active).
The same measure, in the same setting: the figure for `Cc1cc(N)c2ccccc2[n+]1CCCCCCCCCCCCCC[n+]1c(C)cc(N)c2ccccc21` is 7.94 µM (active); for `CN1CCN(c2ncncc2-c2ccccc2Cl)CC1` it is 12.6 µM (active).
For the molecule `O=C(O)/C(=C\c1ccccc1)Cc1ccccc1`, the activity, negative = inhibition was -3.61% [at 11.4 µM].
The same measure, in the same setting: in the case of `COc1ncc2nc(CCc3ccccc3)c(=O)n(-c3ccccc3)c2n1` it was -10.4%; in that of `CC(C)C(=O)Nc1ccc(C(=O)NNC(=O)C(c2ccccc2)c2ccccc2)cc1`, -4.72%; in that of `CC(C)N(C(=O)CSc1nc2ccccc2n1-c1ccccc1)C(C)C`, -26.4%.
The same measure, in the same setting: in the case of `CC1=C(C(N)=O)C(c2cccs2)n2nc(-c3cccc(Cl)c3)nc2N1` (stereo unspecified) it was -10.2%; in that of `C#C[C@@]1(OC(C)=O)CC[C@@H]2[C@@H]3CCC4=C[C@@H](OC(C)=O)CC[C@H]4[C@H]3CC[C@]21C`, -7.92% [at 25.6 µM].
Same read-out and setting: in the case of `COc1cc2c(cc1OC)CN(C(=S)Nc1ccccc1)CC2` it was 6.67%.
Consider `CN(C)c1ccc(-c2ccc3ncnc(N4CCNCC4)c3c2)cc1`, for which the half-maximal activity concentration (AC50) was 12.6 µM (active).
As for `COc1ccccc1N1CCN(CCCNc2cc(=O)n(C)c(=O)n2C)CC1`, the AC50 result is “inactive”.
For the molecule `CSc1nc(-c2ccccc2)nn1C(=O)c1ccccc1`, the AC50 entry is “inactive”.
Regarding `CC(C)(C)NC(=O)Cn1nnc(-c2ccccc2NC(=O)c2cnccn2)n1`, the “activity, negative = inhibition” value is 11.1%.
Same read-out and setting: in the case of `Cc1ccc(OC(=O)c2ccc(N3CCOCC3)c([N+](=O)[O-])c2)cc1` it was -15.1%; in that of `Cc1nn(C(C)(C)C)c(OC(=O)c2ccco2)c1Sc1ccccc1`, -16.8%.
For `Cc1ccc(Cl)cc1N1CCN(S(=O)(=O)c2ccc3c(c2)OCCO3)CC1`, the “activity, negative = inhibition” value was 7.2%.
On the same count and under the same terms, in the case of `Cc1ccc(C(=O)NCc2ccc(N3CCN(C(=O)OC(C)(C)C)CC3)cc2)cc1` it was -12.6%; in that of `Nc1nc2c(ncn2[C@@H]2C=C[C@@H](CO)C2)c(=O)[nH]1`, 4.55% [at 11.4 µM]; in that of `OC[C@@H]1NC[C@@H](O)[C@@H](O)[C@H]1O`, 4.42%.
The same measure, in the same setting: in the case of `CC(C)c1ccc(OCc2ccc(C(=O)N3CCN(c4ccccn4)CC3)cc2)cc1` it was 7.85%.
For the molecule `CC(=O)N[C@H](Cc1ccc(O)cc1)C(=O)O`, the “activity, negative = inhibition” value was -3.43% [at 11.4 µM].
The same measure, in the same setting: in the case of `Cc1ccc(S(=O)(=O)NC(=O)Nc2ncn[nH]2)cc1` it was 4.38% [at 11.4 µM]; in that of `COC(=O)[C@H](N)Cc1ccc(Cl)cc1`, -5.04%.
Regarding `CCOC(=O)Nc1ccc(C(=O)NCC2CCCO2)cc1` (stereo unspecified), the “activity, negative = inhibition” value is -3.41%.

The record behind these values is PubChem BioAssay AID1851 (National Center for Advancing Translational Sciences (NCATS), 2009).
